Compound activity deposited in PubChem BioAssay by National Center for Advancing Translational Sciences (NCATS).
A selection: hits, their analogues and other compounds. The true share with any hit is near 9%.
G9a block = qHTS Assay for Inhibitors of Histone Lysine Methyltransferase G9a | G9a H3K9 monomethylation, AlphaScreen, 2 h | Potency, µM (top dose mostly 102 µM), for inactives: top-dose activity, negative = inhibition, most hits filed as inhibitors | 350,000 compounds, 8.8% hits; further: on the % scale 0 is the no-effect control and ±100 the full control effect; nearly all actives have a fitted effect of over 75% in size
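AlphaScreen read-out: biotin-H3K9 peptide (500 nM) methylation by 20 nM enzyme with 20 uM SAM, 2 h at room temperature after 15 min compound preincubation; anti-monomethyl H3K9 antibody plus donor/acceptor beads, 10 min dark.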
JMJD2A Tudor = qHTS Assay for Inhibitors of JMJD2A-Tudor Domain; Lysine-specific demethylase 4A (Homo sapiens), O75164; AlphaScreen JMJD2A-Tudor / H3K4me3 peptide binding; Potency, µM (titrated, usually from 114 µM), for the others: at the highest dose activity change, negative = inhibition, actives largely listed as inhibitors; 390,000 compounds, 4.4% hits; further: on the % scale 0 is the no-effect control and ±100 the full control effect; nearly all actives have a fitted effect of over 50% in size
HP1b binding inh = HTS for Inhibitors of HP1-beta Chromodomain Interactions with Methylated Histone Tails. AlphaScreen HP1-beta / biotin-H3K9me3 peptide binding. Potency, µM (doses to about 114 µM), inactives show at the highest dose activity change, negative = inhibition, actives largely listed as inhibitors. AID 540317, 2011. 390,000 compounds, 0.56% hits. Chromobox protein homolog 1 (Homo sapiens), P83916; further: nearly all actives have a fitted effect of over 70% in size
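HP1-beta protein (50 nM final) preincubated 30 min at room temperature with biotinylated H3(1-18)K9me3 peptide (50 nM) in PBS pH 7.4, 0.01% Tween-20, then compound added for 30 min. AlphaScreen streptavidin donor/nickel chelate acceptor beads (10 ug/mL final), 30 min dark, luminescence read.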
BAZ2B block = qHTS Assay for Inhibitors of BAZ2B; Potency, µM (top dose mostly 114 µM), inactives show at the highest dose activity change, negative = inhibition, usual class: inhibitors; AlphaScreen BAZ2B-H3K14Ac peptide displacement; Bromodomain adjacent to zinc finger domain protein 2B (Homo sapiens), Q9UIF8; AID 504333, 2011; 360,000 compounds, 4.4% hits; further: on the % scale 0 is the no-effect control and ±100 the full control effect; nearly all actives have a fitted effect of over 60% in size
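Compounds, titrated to a top concentration of 110 uM, were incubated 30 min at room temperature with preformed BAZ2B/acetyl-K14 H3 peptide complex (50 nM each). Proximity signal was measured by AlphaScreen after 20 min with beads.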
ALOX12 inh = Primary qHTS assay for inhibitors of human arachidonate 12S-lipoxygenase (ALOX12): Round 2; AID 1671190, 2021; Polyunsaturated fatty acid lipoxygenase ALOX12 (Homo sapiens), P18054; Potency, µM (top dose mostly 108 µM), for inactives: at the top dose activity change, negative = inhibition, actives largely listed as inhibitors; 580,000 compounds, 1.1% hits; purified 12hLO, xylenol orange hydroperoxide absorbance; further: on the % scale 0 is the no-effect control and ±100 the full control effect
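Hydroperoxide product was detected by ferrous iron/xylenol orange as the 573 to 405 nm absorbance ratio. Arachidonic acid at 40 uM (final) was turned over for 30 min at room temperature by 150 nM human 12hLO, pH 7.0 Hepes buffer, after 15 min compound preincubation.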
PLK1 PBD inh = qHTS for Inhibitors of PLK1-PDB (polo-like kinase 1 - polo-box domain): Primary Screen; Serine/threonine-protein kinase PLK1 (Homo sapiens), P53350; Potency, µM, for inactives: max response, negative = inhibition, actives largely listed as inhibitors; Plk1 PBD binding of FITC phosphopeptide, fluorescence polarization; 360,000 compounds, 2.8% hits; further: series mostly up to about 57 µM; on the % scale 0 is the no-effect control and ±100 the full control effect; nearly all actives have a fitted effect of over 65% in size
Target sequence (P53350 whole entry, looked up, the tested form may be a part): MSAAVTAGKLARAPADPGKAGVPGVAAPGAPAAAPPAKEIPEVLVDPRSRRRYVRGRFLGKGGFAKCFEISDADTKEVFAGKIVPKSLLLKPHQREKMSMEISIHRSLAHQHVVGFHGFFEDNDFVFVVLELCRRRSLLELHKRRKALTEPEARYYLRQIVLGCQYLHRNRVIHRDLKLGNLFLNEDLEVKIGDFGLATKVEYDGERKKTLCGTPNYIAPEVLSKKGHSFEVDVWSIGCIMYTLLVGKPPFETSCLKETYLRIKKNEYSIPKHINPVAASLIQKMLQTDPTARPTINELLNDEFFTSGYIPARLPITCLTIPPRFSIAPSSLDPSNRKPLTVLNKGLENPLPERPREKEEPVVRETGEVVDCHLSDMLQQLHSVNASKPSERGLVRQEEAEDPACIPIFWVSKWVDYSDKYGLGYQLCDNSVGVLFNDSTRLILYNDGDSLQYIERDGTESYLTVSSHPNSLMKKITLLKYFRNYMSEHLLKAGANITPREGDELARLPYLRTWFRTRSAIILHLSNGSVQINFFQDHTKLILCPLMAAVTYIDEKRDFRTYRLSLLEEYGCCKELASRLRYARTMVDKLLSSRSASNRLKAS
Numbers without * were called inactive; [ ] = remark or other dose. The call rests on the fitted dose curve; in most records, active means well fitted curve in the direction sought with a large enough effect; inconclusive means small, poorly fitted or top-dose-only effect, or another doubt; inactive means no such curve, though single readings can be large; an effect the other way counts as inactive or inconclusive. Potency means the concentration at half of the fitted maximal effect.

What do the screens show for `N#Cc1ccccc1Cn1cc(/C=C/[N+](=O)[O-])c2ccccc21`?
G9a block: 50µM*; JMJD2A Tudor: -23%; HP1b binding inh: 7%; BAZ2B block: inconclusive; ALOX12 inh: -15%; PLK1 PBD inh: inconclusive

What do the screens show for `O=S(=O)(c1cccc2cnccc12)N1CCCNCC1`?
G9a block: inconclusive; JMJD2A Tudor: 89µM*; HP1b binding inh: 5%; BAZ2B block: 4%; ALOX12 inh: inconclusive; PLK1 PBD inh: -5%

What do the screens show for `Cc1ccccc1NCC(=O)N/N=C/c1c[nH]c2ccccc12`?
G9a block: inconclusive; JMJD2A Tudor: inconclusive; HP1b binding inh: -17%; BAZ2B block: -17%; ALOX12 inh: -6%; PLK1 PBD inh: 30µM*

How did COc1ccc(N2CCN(C(CNC(=O)C(=O)NCC3CCCO3)c3ccco3)CC2)cc1 (stereo unspecified) do in these assays?
G9a block: 32µM*; JMJD2A Tudor: -26%; HP1b binding inh: -25%; BAZ2B block: -2%; ALOX12 inh: -6%; PLK1 PBD inh: -10%

Results for COc1cc(OC)cc(C(=O)NNC(=O)c2ccc(-n3cncn3)c([N+](=O)[O-])c2)c1 ?
G9a block: 4%; JMJD2A Tudor: -3%; HP1b binding inh: 30%; BAZ2B block: -1%; ALOX12 inh: 10%; PLK1 PBD inh: 6%

What do the screens show for `c1ccc(-c2nn3c(Cn4nnc5ccccc54)nnc3s2)cc1`?
G9a block: 3.2µM*; JMJD2A Tudor: inconclusive; HP1b binding inh: inconclusive; BAZ2B block: 1%; ALOX12 inh: 14µM*; PLK1 PBD inh: 13µM*

What do the screens show for `COc1ccc(-c2nnc(SCC(=O)c3ccc(C)o3)o2)cc1`?
G9a block: 14%[59 µM]; JMJD2A Tudor: -9%; HP1b binding inh: 15%; BAZ2B block: 13%; ALOX12 inh: -29%; PLK1 PBD inh: -7%

Results for CC(=O)N1CC(C)Sc2ccc(S(=O)(=O)NCCc3cccc(C)c3)cc21 (stereo unspecified) ?
G9a block: -13%; JMJD2A Tudor: inconclusive; HP1b binding inh: 18%; BAZ2B block: -19%; ALOX12 inh: -16%; PLK1 PBD inh: 12µM*

Results for CCOC(=O)c1c(NC(=O)C2COc3ccccc3O2)sc2c1CC(C)(C)NC2(C)C (stereo unspecified) ?
G9a block: 56µM*; JMJD2A Tudor: -28%; HP1b binding inh: 14%; BAZ2B block: inconclusive; ALOX12 inh: inconclusive; PLK1 PBD inh: 0%

What do the screens show for `COc1cccc(-c2csc(N3CCN(CC(=O)Nc4ccc5c(c4)OCO5)CC3)n2)c1`?
G9a block: inconclusive; JMJD2A Tudor: -33%; HP1b binding inh: -19%; BAZ2B block: inconclusive; ALOX12 inh: 16%; PLK1 PBD inh: 0%

What do the screens show for `Cc1ccc2[nH]c(=O)c(CN(CCCO)C(C)c3nnnn3Cc3ccco3)cc2c1` (stereo unspecified)?
G9a block: -3%; JMJD2A Tudor: -11%; HP1b binding inh: 17%; BAZ2B block: -23%; ALOX12 inh: -16%; PLK1 PBD inh: 4%

What do the screens show for `COc1ccc(S(=O)(=O)Nc2cc(SCC(=O)O)c(O)c3ccccc23)cc1`?
G9a block: 2µM*; JMJD2A Tudor: 20µM*; HP1b binding inh: 13µM*; BAZ2B block: 40µM*; ALOX12 inh: inconclusive; PLK1 PBD inh: 1.5µM*

Results for O=C(CCc1ccccc1)Nc1nc2nc(-c3ccccc3)cc(=O)n2[nH]1 ?
G9a block: inconclusive; JMJD2A Tudor: -31%; HP1b binding inh: 22%; BAZ2B block: 5%; ALOX12 inh: 0%[57.4 µM]; PLK1 PBD inh: -11%

Results for COc1ccc(-c2cc(=O)oc3c(C)c(OCC(=O)N[C@@H](Cc4ccc(O)cc4)C(=O)O)ccc23)cc1 ?
JMJD2A Tudor: -12%; HP1b binding inh: 34%; BAZ2B block: -8%; ALOX12 inh: -29%; PLK1 PBD inh: -8%

What do the screens show for `CCOC(=O)Cc1c(C)nc2cc(-c3ccc(C(C)(C)C)cc3)[nH]n2c1=O`?
G9a block: 25%; JMJD2A Tudor: -6%; HP1b binding inh: 25%; BAZ2B block: 10%; ALOX12 inh: 3%; PLK1 PBD inh: 1%
